SMILES strings stand for the structures. About 83,000 compounds went through this panel and 20% of them were active in at least one assay; those are over-represented in the sample as a whole.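 The test compound was applied at a single concentration to cells in 96-well plates for 48 hours, and percent growth was recorded.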 Activity calls are given as the source filed them. The calls were made as follows: active = growth percent below 10; inactive = the rest.

The subject of one assay is SW-620 colon. Nature of the assay: NCI-60 one-dose screen, 48 h (100 = growth as untreated, 0 = no growth, -100 = all killed). Particulars: 10 µM unless noted.
On to `O=[N+]([O-])c1cccc(C2c3ccccc3Oc3ccccc32)c1`, for which the growth was 86.9% (inactive).
As to `CCCCCCCC(=O)SCC/C=C/[C@@H]1CC(=O)NCc2nc(cs2)C2=N[C@@](C)(CS2)C(=O)N[C@@H](C(C)C)C(=O)N1`, the growth is 26.9% (inactive).
As to `Cc1ccc(NC(=O)CN2CCOCC2)cc1Cl`, the growth was 98.5% (inactive).
As for `O=C(NOC1OC(CO)C(O)C(O)C1O)Nc1ccccc1` (centres undefined), the growth is 106% (inactive).
For the compound `C=C1C(=O)O[C@H]2[C@H]1CC/C(COC(=O)c1ccc(C#N)cc1)=C\CC[C@@]1(C)O[C@@H]21`, the growth is -27.7% (active).
As for `CN[C@@H](CCCNC(N)=NC/C=C(/C)CCC=C(C)C)C(=O)N(C)[C@@H](CCCNC(N)=NCC=C(C)C)C(=O)N[C@H](C)[C@H](OS(=O)(=O)O)c1ccc(OS(=O)(=O)O)c(COS(=O)(=O)O)c1`, the growth is 108% (inactive).
With `C#CC(=O)/C=C/CCCCCCC#CC(=O)CCC(=O)C#CCCCCCC/C=C/C(=O)C#C`, the growth was 8.47% (active).
Consider `C#C[C@@]1(O)[C@@H](CO)O[C@@H](n2cc(Br)c3c(Cl)ccnc32)[C@@H]1O`, for which the growth is 14.5% (inactive).
On the same count and under the same terms, as for `COc1cc(C(=O)N2CCN(C(=O)c3cc(OC)c(OCc4ccccc4)cc3N)CC2)c(N)cc1OCc1ccccc1`, the figure is 119% (inactive); as for `c1ccc(CNCCN(CCNCc2ccccn2)Cc2ccc3ccccc3c2)nc1`, 13% (inactive); as for `O=C(O)c1ccc2nc(-c3ccc(OCCCCCOc4ccc(-c5nc6ccc(C(=O)O)cc6[nH]5)cc4)cc3)[nH]c2c1`, 57.1% (inactive).
Take `COc1ccc(Cn2cc(COc3ccc4c5ccnc(C)c5n(CCCc5ccccc5)c4c3)nn2)cc1`: the growth is 65.5% (inactive).
Same read-out and setting: as for `COc1ccc(Cl)cc1NC(=O)c1cc2c([nH]1)-c1nc(N)sc1CCC2`, the figure is 107% (inactive); as for `COc1cc2c(cc1OCCCCC(=O)Nc1ccc(-c3nc4ccccc4s3)cc1)N=C[C@@H]1CCCN1C2=O`, -16.9% (active); as for `CC(C)(CCN=C(N)Nc1ccccn1)c1ccc(C(F)(F)F)cc1`, -11.2% (active).
In the case of `Cc1c(Cl)ccc2c(C(=O)Cl)cc(-c3ccccc3)nc12`, the growth was 97.5% (inactive).
On to `Cn1c(I)c(C#C[Si](C)(C)C)c(=O)[nH]c1=O`, for which the growth is -66.5% (active).
Consider `C#C[C@H](O)/C=C/CCCCCCC#C[C@H](O)CC[C@@H](O)C#CCCCCCC/C=C/[C@@H](O)C#C`, for which the growth was 71.9% (inactive).
Consider `COc1ccc(-c2nn(-c3ccc(NC(=O)c4cc(C(F)(F)F)cc(C(F)(F)F)c4)cc3)cc2-c2ccncc2)cc1Cl`, for which the growth was 72.1% (inactive).
Consider `COc1ccccc1C(OC(C)=O)OC(C)=O`, for which the growth was 108% (inactive).
Still for that read-out and setting: the figure for `CCc1c(C)c2cc3c(c(C)c2oc1=O)OCC(=O)N3` is 90.3% (inactive); for `CC(=O)Cc1cccnc1` it is 97.1% (inactive).
The same measure, in the same setting: the figure for `OCc1cn(-c2ccc(Cl)cc2)nc1-c1ccc(O)cc1` is 112% (inactive).
In the case of `CCCc1nn2c(CCC(=O)c3nc4ccc([N+](=O)[O-])cc4[nH]3)nnc2s1`, the growth is 97.6% (inactive).
As for `O=C(CNc1cccnc1)Nc1ccc(C(=O)/C=C/c2ccc(Cl)cc2)cc1`, the growth is 74.3% (inactive).
Same read-out and setting: the figure for `CC(=O)Nc1ccc(OC(=O)c2ccccc2O)cc1` is 101% (inactive).
For the compound `CC(C)CNCC(O)COc1ccc(C(C)(C)c2ccc(OCC(O)CNCC(C)C)cc2)cc1` (centres undefined), the growth is 1.07% (active).
On to `CCCCCCCCCCCCCCCCCCNCc1ccc(Cl)cc1`, for which the growth is -75.8% (active).
On to `Nc1nccc(=S)[nH]1`, for which the growth is 103% (inactive).
As to `O=C(Nc1ccc(-n2ccc3c(NC(=O)c4ccccc4)ncnc32)cc1)Nc1cccc(Cl)c1Cl`, the growth was 11.5% (inactive).
Still for that read-out and setting: as for `c1ccc2c(c1)Oc1cccnc1-n1nccc1-2`, the figure is 102% (inactive).
On to `Nc1nc2ccc(CNc3ccc(C(=O)NC(CC(=O)O)C(=O)O)cc3)cc2c(=O)[nH]1` (centres undefined), for which the growth was 31.8% (inactive).
Take `COc1cc(-c2nc3ccccc3s2)ccc1OCc1nc2n(n1)S(=O)(=O)c1ccccc1N2C`: the growth was 92.4% (inactive).
Turning to `C=CC(C)(O)CCC1C(=C)CCC2C(C)(C)CCCC12C` (centres undefined), the growth is 111% (inactive).
On to `COc1ccc(-c2cc3ccc(N(C)C)cc3nc2N)c(F)c1`, for which the growth was 42.5% (inactive).
Still for that read-out and setting: as for `O=C(Nc1ccc(-n2ccc3c(NC(=O)c4ccccc4)ncnc32)cc1)Nc1ccc(Cl)c(Cl)c1`, the figure is -2.62% (active); as for `N#Cc1c(N)nc2c(c1N)C(c1ccc(Cl)cc1)C1=C(CCCC1=O)N2c1sc2c(c1C#N)CCCC2` (centres undefined), 107% (inactive).
For the compound `CCn1c(SC)nnc1-c1cc2c([nH]c3ccccc32)c(-c2cccc(O)c2)n1`, the growth is 33.1% (inactive).

The subject of a further assay is MCF7 breast. The description is as above. Conditions: 10 µM unless noted.
With `O=[N+]([O-])c1cccc(C2c3ccccc3Oc3ccccc32)c1`, the growth is 98.7% (inactive).
With `CCCCCCCC(=O)SCC/C=C/[C@@H]1CC(=O)NCc2nc(cs2)C2=N[C@@](C)(CS2)C(=O)N[C@@H](C(C)C)C(=O)N1`, the growth was 13.2% (inactive).
Take `Cc1ccc(NC(=O)CN2CCOCC2)cc1Cl`: the growth is 91.8% (inactive).
For the compound `O=C(NOC1OC(CO)C(O)C(O)C1O)Nc1ccccc1` (centres undefined), the growth was 87.9% (inactive).
For `C=C1C(=O)O[C@H]2[C@H]1CC/C(COC(=O)c1ccc(C#N)cc1)=C\CC[C@@]1(C)O[C@@H]21`, the growth is 0.298% (active).
With `CN[C@@H](CCCNC(N)=NC/C=C(/C)CCC=C(C)C)C(=O)N(C)[C@@H](CCCNC(N)=NCC=C(C)C)C(=O)N[C@H](C)[C@H](OS(=O)(=O)O)c1ccc(OS(=O)(=O)O)c(COS(=O)(=O)O)c1`, the growth is 97.7% (inactive).
As to `C#CC(=O)/C=C/CCCCCCC#CC(=O)CCC(=O)C#CCCCCCC/C=C/C(=O)C#C`, the growth is 21.6% (inactive).
The same measure, in the same setting: as for `C#C[C@@]1(O)[C@@H](CO)O[C@@H](n2cc(Br)c3c(Cl)ccnc32)[C@@H]1O`, the figure is 1.48% (active); as for `COc1cc(C(=O)N2CCN(C(=O)c3cc(OC)c(OCc4ccccc4)cc3N)CC2)c(N)cc1OCc1ccccc1`, 89.5% (inactive).
With `c1ccc(CNCCN(CCNCc2ccccn2)Cc2ccc3ccccc3c2)nc1`, the growth is 3.36% (active).
Turning to `O=C(O)c1ccc2nc(-c3ccc(OCCCCCOc4ccc(-c5nc6ccc(C(=O)O)cc6[nH]5)cc4)cc3)[nH]c2c1`, the growth was 82.3% (inactive).
Regarding `COc1ccc(Cn2cc(COc3ccc4c5ccnc(C)c5n(CCCc5ccccc5)c4c3)nn2)cc1`, the growth is 47.7% (inactive).
With `COc1ccc(Cl)cc1NC(=O)c1cc2c([nH]1)-c1nc(N)sc1CCC2`, the growth was 98.9% (inactive).
Take `COc1cc2c(cc1OCCCCC(=O)Nc1ccc(-c3nc4ccccc4s3)cc1)N=C[C@@H]1CCCN1C2=O`: the growth is 1.14% (active).
On to `CC(C)(CCN=C(N)Nc1ccccn1)c1ccc(C(F)(F)F)cc1`, for which the growth is -11.2% (active).
`Cc1c(Cl)ccc2c(C(=O)Cl)cc(-c3ccccc3)nc12`: the growth was 87.6% (inactive).
As to `Cn1c(I)c(C#C[Si](C)(C)C)c(=O)[nH]c1=O`, the growth was 82.1% (inactive).
As to `C#C[C@H](O)/C=C/CCCCCCC#C[C@H](O)CC[C@@H](O)C#CCCCCCC/C=C/[C@@H](O)C#C`, the growth was 68.5% (inactive).
The same measure, in the same setting: as for `COc1ccc(-c2nn(-c3ccc(NC(=O)c4cc(C(F)(F)F)cc(C(F)(F)F)c4)cc3)cc2-c2ccncc2)cc1Cl`, the figure is 66.9% (inactive); as for `COc1ccccc1C(OC(C)=O)OC(C)=O`, 90.9% (inactive).
The same measure, in the same setting: as for `CCc1c(C)c2cc3c(c(C)c2oc1=O)OCC(=O)N3`, the figure is 82.1% (inactive); as for `CC(=O)Cc1cccnc1`, 101% (inactive).
On to `OCc1cn(-c2ccc(Cl)cc2)nc1-c1ccc(O)cc1`, for which the growth is 90.4% (inactive).
Regarding `CC(=O)Nc1ccc(OC(=O)c2ccccc2O)cc1`, the growth was 99.5% (inactive).
`CC(C)CNCC(O)COc1ccc(C(C)(C)c2ccc(OCC(O)CNCC(C)C)cc2)cc1` (centres undefined): the growth was 10.3% (inactive).
Turning to `CCCCCCCCCCCCCCCCCCNCc1ccc(Cl)cc1`, the growth was -71.2% (active).
Turning to `Nc1nccc(=S)[nH]1`, the growth is 93.4% (inactive).
On to `O=C(Nc1ccc(-n2ccc3c(NC(=O)c4ccccc4)ncnc32)cc1)Nc1cccc(Cl)c1Cl`, for which the growth is 2.07% (active).
Same read-out and setting: the figure for `c1ccc2c(c1)Oc1cccnc1-n1nccc1-2` is 98.6% (inactive); for `Nc1nc2ccc(CNc3ccc(C(=O)NC(CC(=O)O)C(=O)O)cc3)cc2c(=O)[nH]1` (centres undefined) it is 27.2% (inactive); for `COc1cc(-c2nc3ccccc3s2)ccc1OCc1nc2n(n1)S(=O)(=O)c1ccccc1N2C` it is 90.5% (inactive).
On to `C=CC(C)(O)CCC1C(=C)CCC2C(C)(C)CCCC12C` (centres undefined), for which the growth was 92.7% (inactive).
Still for that read-out and setting: as for `COc1ccc(-c2cc3ccc(N(C)C)cc3nc2N)c(F)c1`, the figure is 14.7% (inactive); as for `O=C(Nc1ccc(-n2ccc3c(NC(=O)c4ccccc4)ncnc32)cc1)Nc1ccc(Cl)c(Cl)c1`, 0.297% (active).
`N#Cc1c(N)nc2c(c1N)C(c1ccc(Cl)cc1)C1=C(CCCC1=O)N2c1sc2c(c1C#N)CCCC2` (centres undefined): the growth was 99.7% (inactive).
On the same count and under the same terms, the figure for `CCn1c(SC)nnc1-c1cc2c([nH]c3ccccc32)c(-c2cccc(O)c2)n1` is 13.8% (inactive).

For the origin of these results see PubChem BioAssay (NCI).
